Assay outcomes deposited in PubChem by National Center for Advancing Translational Sciences (NCATS).
AmpC detergent: inhibitors of E. coli AmpC beta-lactamase with detergent. AmpC hydrolysis of nitrocefin, absorbance 480 nm, 0.01% Triton. P00811. AID 485294. hit rate 0.041% among 370,000. Potency, µM (titrated, usually from 114 µM), for inactives: at the highest dose activity change, negative = inhibition, usual class: inhibitors;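 note: 0% = no-compound wells and -100% = no-enzyme wells; nearly all actives have a fitted effect of over 25% in size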
Target sequence (P00811 whole entry, looked up): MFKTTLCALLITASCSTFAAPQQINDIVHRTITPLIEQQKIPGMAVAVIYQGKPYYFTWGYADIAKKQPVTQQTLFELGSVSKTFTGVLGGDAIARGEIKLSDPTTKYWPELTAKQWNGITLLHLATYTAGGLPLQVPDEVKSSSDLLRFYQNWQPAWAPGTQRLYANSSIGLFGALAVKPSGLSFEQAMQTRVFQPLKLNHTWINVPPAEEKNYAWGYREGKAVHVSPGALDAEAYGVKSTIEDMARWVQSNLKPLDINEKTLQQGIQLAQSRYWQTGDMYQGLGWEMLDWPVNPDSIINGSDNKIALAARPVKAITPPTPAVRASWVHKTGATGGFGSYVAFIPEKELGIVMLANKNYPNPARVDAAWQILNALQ
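20 mM phosphate pH 7.0 + 0.01% (detergent screen) or 0.0001% Triton X-100; 5.3 nM AmpC reagent; cpd preinc 15 min RT; nitrocefin (800 uM stock) to start; A480 q20 s × 4 min; Activity was normalised to no-enzyme and no-compound control wells.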
AmpC no deterg: AmpC beta-lactamase inhibition without detergent. P00811. AmpC nitrocefin hydrolysis, absorbance 480 nm, 0.0001% Triton. Potency, µM (top dose mostly 57.1 µM), inactives show at the highest dose activity change, negative = inhibition, hits mostly inhibitors. hit rate 0.52% among 330,000;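 note: plate controls were no compound for no effect and no enzyme for full effect; nearly all actives have a fitted effect of over 20% in size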
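20 mM phosphate pH 7.0 + 0.01% (detergent screen) or 0.0001% Triton X-100; 5.3 nM AmpC reagent; cpd preinc 15 min RT; nitrocefin (800 uM stock) to start; A480 q20 s × 4 min; Activity was normalised to no-enzyme and no-compound control wells.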
Giardia FBPA inh: Giardia lamblia aldolase inhibition. hit rate 0.71% among 290,000. purified Giardia FBPA. A8B2U2. Potency, µM (highest dose often 59.6 µM), for inactives: at the top dose activity, negative = inhibition, usual class: inhibitors; note: nearly all actives have a fitted effect of over 55% in size
Target sequence (A8B2U2 whole entry, looked up): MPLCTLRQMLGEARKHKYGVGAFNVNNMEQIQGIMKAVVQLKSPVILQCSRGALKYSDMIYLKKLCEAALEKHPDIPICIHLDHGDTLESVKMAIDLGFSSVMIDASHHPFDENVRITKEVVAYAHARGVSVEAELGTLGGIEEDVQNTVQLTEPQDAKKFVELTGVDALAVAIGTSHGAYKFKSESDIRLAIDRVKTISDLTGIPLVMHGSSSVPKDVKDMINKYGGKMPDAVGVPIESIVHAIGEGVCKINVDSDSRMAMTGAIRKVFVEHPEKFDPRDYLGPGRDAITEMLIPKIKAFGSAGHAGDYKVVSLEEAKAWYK
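40 nM FBPA preincubated 10 min at RT with compound (up to 57.5 uM final), then substrate plus GAPDH/TPI/NAD/arsenate coupling and diaphorase/resazurin added. Fluorescence read after 20 min at RT, 525/598 nm.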
Sm TGR inh: S. mansoni TGR enzyme inhibition. hit rate 3% among 360,000. Potency, µM (titrated, usually from 114 µM), for inactives: at the highest dose activity change, negative = inhibition, actives largely listed as inhibitors. purified TGR, DTNB reduction, TNB absorbance 405 nm. Q962Y6; note: nearly all actives have a fitted effect of over 60% in size
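First, TGR (20 nM dispensed) and NADPH were mixed with compound. Second, a 15 min room-temperature incubation followed. Third, further NADPH and then DTNB were added to start the reaction. Finally, TNB absorbance was monitored kinetically.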
* hit, by the source's call; ? = inconclusive; · = no result given. Most compounds without a hit are left out; they make up all but 3.6% or so of the library. Calls come from the whole dose curve; as a rule, active = well fitted curve in the direction sought with a large enough effect; inconclusive = small, poorly fitted or top-dose-only effect, or another doubt; inactive = no such curve, though single readings can be large; an effect the other way counts as inactive or inconclusive. Unless noted, % is set by controls: 0 for no effect and ±100 for the full control effect; potency is the fitted concentration of half-maximal effect.

SMILES	AmpC detergent	AmpC no deterg	Giardia FBPA inh	Sm TGR inh
CCOC(=O)c1c(C)[nH]c(C)c1S(=O)(=O)N1CCCCC1	-8%	1%	7%	-12%
NC(=O)C1CCN(C(=O)NC2CC(=O)N(c3ccc4c(c3)OCCO4)C2)CC1 (stereo not given)	-11%	0%	·	-8%
CC(C)n1c(CCC(=O)O)ccc1-c1ccccc1	?	-23%	11%	18µM*
COc1cccc(CNc2ccc(N3CCCCC3)cc2)c1OC	5%	-4%	?	25µM*
Cc1sc2nc(CN3CCCC3)nc(N3CCN(S(=O)(=O)c4cccs4)CC3)c2c1C	?	111%	3%	4%
NC(=O)/C=C/C(=O)Nc1ccc(Cl)cc1	0%	-13%	4%	3.5µM*
c1ccc(COC[C@@H]2CO2)cc1	·	·	2%	·
N#CC1(C#N)COC23CCCCC2C1(C#N)C(=N)O3 (stereo not given)	?	-23%	?	56µM*
O=C(CCN1CCOCC1)c1ccc2c(c1)OCCO2	?	-13%	-17%	1.6µM*
CC(C)c1ccc(N2C(=O)CC(Sc3nc4ccccc4o3)C2=O)cc1 (stereo not given)	-5%	-38%	-26%	?
O=C(/C=C/c1cccc([N+](=O)[O-])c1)NC(=S)Nc1ccccc1C(=O)O	2%	-33%	?	18µM*
COc1ccc(/C=N/N=C(\N)c2nonc2N)cc1	-5%	-26%	1%	6%
Cn1c(SCC(=O)NC2(C#N)CCCCC2)nnc1-c1cccnc1	-14%	-13%	0%	-11%
CC(CCc1ccc(O)cc1)N1CCC(Oc2ccc(C(=O)N3CCCC3)cc2)CC1 (stereo not given)	-2%	-15%	·	-4%
CC(C)C(NS(=O)(=O)c1ccc2c(c1)oc(=O)n2C)C(=O)N1CCN(c2cccc(Cl)c2)CC1 (stereo not given)	-5%	·	·	-4%
C1=C(c2ccc(-c3ccccc3)cc2)Nc2ncnn2C1c1ccco1 (stereo not given)	-2%	-51%	1%	22µM*
CCN(CC)c1ccc(NC(=S)NC(=O)c2ccco2)cc1	?	-21%	-15%	11µM*
CC(=O)CSc1ncnc2nc[nH]c12	-1%	-6%	-22%	4%
COc1ccccc1NC(=O)C1=C(C)Nc2ncnn2C1c1cccn1C (stereo not given)	8%	·	·	-1%
O=C(CSc1nnc(NC2CCCCC2)s1)N1CCOCC1	8%	-16%	·	-3%
COc1cccc(F)c1C(=O)NC(=O)Nc1ccc2nc(C)oc2c1	2%	-31%	?	32µM*
Cn1cnc([N+](=O)[O-])c1Sc1nc2ccccc2[nH]1	6%	-2%	-12%	1.4µM*
COc1ccc(C(C)=O)cc1COc1ccc(F)cc1	6%	-1%	-5%	-34%
Cc1ccc(NCC(=O)c2ccc([N+](=O)[O-])cc2)cc1	-9%	-36%	-6%	16µM*
CCC(Sc1ncccc1C(=O)OCCN1CCCC1=O)C(=O)NCc1ccco1 (stereo not given)	-5%	74%	-14%	45µM*
SMILES	AmpC detergent	AmpC no deterg	Giardia FBPA inh	Sm TGR inh
COc1ccc(N(CC(=O)N/N=C/c2ccccc2F)S(=O)(=O)c2ccccc2)cc1	-5%	-43%	-1%	-1%
CCC(C)(C)n1nnnc1C(c1ccc(OC)c(OC)c1)N1CCN(c2cccc(OC)c2)CC1 (stereo not given)	?	279%	-7%	?
Cc1cccc(CS(=O)(=O)c2ncc(Cl)c(C(=O)NCc3ccc4c(c3)OCO4)n2)c1	?	-20%	-12%	6.3µM*
CCCCc1cc(C(=O)Cc2ccccn2)c(O)cc1O	5%	-40%	-3%	0%
O=C(Nc1cc(F)ccc1F)C1COc2ccccc2C1 (stereo not given)	13%	·	·	3%
COc1ccc(NC(=O)c2cc3c(=O)n(Cc4ccco4)ccc3nc2C)c(OC)c1	12%	·	·	?
Cc1ccc(-n2c(SCC(=O)NCc3ccco3)nc3nc4c(cc3c2=O)COC(C)(C)C4)cc1	-13%	72%	1%	22µM*
O=C(O)C1Nc2c(Cl)cc(Cl)cc2C2C=CCC12 (stereo not given)	?	13µM*	7%	?
CCCC(=O)NC(=S)Nc1ccc(Cl)cn1	0%	-13%	-5%	35%
CN1C(=O)/C(=C/c2cccc(Cl)c2)Sc2ccc(C(=O)N3CCCC3)cc21	-2%	210%	·	-15%
Cc1ccc(C(=O)NNS(=O)(=O)c2ccc(F)cc2)cc1	?	-7%	-14%	-3%
CN(C)c1ccc(/C=N/NC(=O)CNC(=O)/C=C/c2ccco2)cc1	3%	-32%	12%	?
O=C(Nc1ccc(F)cc1)Nc1ccc(N2CCOCC2)c2nonc12	-8%	-8%	-27%	·
C=CCn1c(SCC(=O)NCc2ccco2)nc2sc3c(c2c1=O)CCCC3	?	-19%	3%	-20%
COc1ccc2[nH]c(=O)c(CNc3ccccc3OC)cc2c1	0%	-14%	?	18µM*
COc1ccc(C)cc1NC(=O)CCS(=O)(=O)c1ccc2c(c1)oc(=O)n2C	-2%	-7%	·	-32%
C/C(=N\NC(=O)c1cccnc1)c1ccccc1	5%	-1%	-7%	6%
O=C(CCN1CCCCC1c1cccnc1)NCc1ccccc1 (stereo not given)	-13%	-9%	-4%	35µM*
O=C(CSc1nnc(C2CC2)n1C1CC1)c1ccc(Br)s1	·	-7%	·	·
O=C(/C=C/c1ccco1)Nc1ccc(F)cc1	-10%	-24%	·	7.1µM*
CC(C)(S)[C@@H](N)C(=O)O	-11%	-24%	13µM*	-16%
O=C(/C=C/c1ccco1)NCC(=O)N/N=C/c1ccc([N+](=O)[O-])cc1	3%	-30%	1%	8.9µM*
Cc1ccc(NC(=O)COC(=O)Cc2c[nH]c3ccccc23)cc1F	-8%	-14%	·	50µM*
Cc1ccc2nc(C)cc(N/N=C/c3ccccc3O)c2c1	-6%	-29%	12%	13%
CCOCCCNC(=S)N1C2CCC1CC(NC(=O)NC1CCCCC1)C2 (stereo not given)	-2%	0.32µM*	0%	1%
CCC(C)C1=CC(=Nc2c(C)n(C)n(-c3ccccc3)c2=O)C=C(C(C)CC)C1=O (stereo not given)	-3%	-10%	-24%	-20%
CCOC(=O)Cc1csc(NC(=O)COc2cc(C)cc(C)c2)n1	6%	-19%	0%	-1%
